Assay outcomes as filed in PubChem.
Sampled rows, rich in hits. Any-hit rate of the full collection: about 10%.
KB-3-1 tox = KB-3-1 parental cell cytotoxicity | KB-3-1 viability, CellTiter-Glo ATP luminescence, 72 h | Potency, µM (series often up to 46.1 µM), hits mostly cytotoxic | 1.4% of 400,000 active | AID 1347075; note: % is set by controls: 0 for no effect and ±100 for the full control effect; nearly all actives have a fitted effect of over 60% in size
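Parental KB-3-1 viability, qHTS format: 72 h compound exposure, 37 °C; CellTiter-Glo; media-only wells and DMSO plates as controls; concentration-effect fits on corrected data.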
MCF10A rerep = DNA re-replication induction in MCF 10a cells; MCF 10A DNA re-replication, Hoechst nuclear intensity, 48 h; Potency, µM (titrated, usually from 46.1 µM), for the others: at the highest dose activity, positive = re-replication, hits mostly activators; 2.9% of 350,000 active; AID 624296; note: % of control where 0% means no effect; nearly all actives have a fitted effect of over 50% in size
KB-V1 MDR tox = KB-V1 MDR subline cytotoxicity; KB-V1 MDR cells viability, CellTiter-Glo, 72 h; 3.4% of 400,000 active; AID 1347076; Potency, µM (top dose mostly 46.1 µM), hits mostly cytotoxic; note: % is set by controls: 0 for no effect and ±100 for the full control effect; nearly all actives have a fitted effect of over 60% in size
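In this primary screen, KB-V1 cells overexpressing P-gp are incubated with library compounds (lowest to highest concentration) for 72 h at 37 degrees C before a luminescent ATP viability read.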
VP16 counter = inhibits Gal4-VP16 luciferase reporter, ROR gamma counter-screen | Drosophila S2 Gal4-VP16 UAS-luciferase, luminescence, 20 h | Potency, µM (top dose mostly 53.6 µM), for inactives: top-dose activity, negative = inhibition, actives largely listed as inhibitors | 3.5% of 310,000 active;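 note: Gal4-VP16 expression switched on by copper sulfate through the metallothionein promoter; % is set by controls: 0 for no effect and ±100 for the full control effect; nearly all actives have a fitted effect of over 50% in size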
RORgamma inh = inhibitors of mouse ROR gamma transcriptional activity | P51450 | Drosophila S2 Gal4-RORgamma UAS-luciferase reporter, 20 h | Potency, µM (top dose mostly 53.6 µM), for inactives: top-dose activity change, negative = inhibition, hits mostly inhibitors | 5.4% of 310,000 active | AID 2551; note: % is set by controls: 0 for no effect and ±100 for the full control effect; nearly all actives have a fitted effect of over 60% in size
Target sequence (P51450 whole entry, looked up, the tested form may be a part): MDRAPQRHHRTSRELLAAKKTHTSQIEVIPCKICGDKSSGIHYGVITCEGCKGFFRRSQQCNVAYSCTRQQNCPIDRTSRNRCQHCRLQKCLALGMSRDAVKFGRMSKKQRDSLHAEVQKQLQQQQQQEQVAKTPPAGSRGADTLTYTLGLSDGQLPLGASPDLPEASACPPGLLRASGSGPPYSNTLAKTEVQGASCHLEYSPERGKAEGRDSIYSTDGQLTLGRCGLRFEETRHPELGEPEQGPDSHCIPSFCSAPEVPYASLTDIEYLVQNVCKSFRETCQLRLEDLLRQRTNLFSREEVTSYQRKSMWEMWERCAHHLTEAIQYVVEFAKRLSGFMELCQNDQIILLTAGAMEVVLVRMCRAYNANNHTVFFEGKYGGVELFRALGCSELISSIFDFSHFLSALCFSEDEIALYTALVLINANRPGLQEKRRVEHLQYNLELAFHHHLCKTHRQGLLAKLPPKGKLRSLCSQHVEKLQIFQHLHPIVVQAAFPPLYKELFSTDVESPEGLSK
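Schneider cells (Drosophila), stable Gal4 DBD–ROR gamma + UAS-luc; 1 hr cmpd preincubation; Cu2+ induction 700 uM final; 20 hr ambient; luminescence.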
SW480 rereplic = DNA re-replication induction in SW480 cells; SW480 DNA re-replication, Hoechst DNA content imaging, 48 h; AID 624297; 1.8% of 340,000 active; Potency, µM (titrated, usually from 46.1 µM), for the others: top-dose re-replication activation, hits mostly activators; note: % of control where 0% means no effect; nearly all actives have a fitted effect of over 55% in size
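Per well, 250 cells were exposed to pinned compound for 48 hr. Nuclear DNA was visualised with Hoechst (40 min, 37 C) and total object intensity recorded by fluorescence scanning.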
Active calls of the source: *; i = inactive; u = inconclusive; x = no result shown; [ ] = remark or other dose. Calls come from the whole dose curve; as a rule, active = well fitted curve in the direction sought with a large enough effect; inconclusive = small, poorly fitted or top-dose-only effect, or another doubt; inactive = no such curve, though single readings can be large; an effect the other way counts as inactive or inconclusive. Potency is the fitted concentration of half-maximal effect.

SMILES	KB-3-1 tox	MCF10A rerep	KB-V1 MDR tox	VP16 counter	RORgamma inh	SW480 rereplic
COc1cccc(NC(=O)CN(c2ccc([N+](=O)[O-])cc2)S(=O)(=O)c2ccccc2)c1	i	-1%	i	-9%	u	-9%
CCOC(=O)c1cnc(-n2nc(C)cc2C)nc1Nc1ccccc1OC	x	x	x	2.2µM*	1.3µM*	x
NC(=NC1C2CC3CC(C2)CC1C3)Nc1ccc(I)cc1 (configuration not stated)	x	x	x	-4%	-6%	x
NC(=O)c1ccc(-c2ccc(Br)cc2)o1	8.2µM*	14%	8.2µM*	4%	26%	0%
COc1ccccc1NC(=O)c1sc2nc3c(c(C(F)(F)F)c2c1N)CN(C(C)=O)CC3	i	x	i	x	x	x
COc1cccc(-c2cnc3c(NC(C)=O)cc(-c4ccc(OC)c(OC)c4)cn23)c1	i	x	i	x	x	x
COc1ccccc1NC(=S)N(Cc1ccc(C)cc1)Cc1ccccn1	i	1%	i	9%	19%	-1%
N#CCc1ccccc1[N+](=O)[O-]	x	x	x	0%	5%	x
Clc1ccc(CN2C3=NCCN3c3ccccc32)cc1Cl	i	10%	21µM*	-16%	18µM*	u
COc1ccc(N=Nc2n(C)c3ccccc3[n+]2C)cc1	x	x	x	2µM*	1.1µM*	x
CC1(C)CC(=O)c2cc(C(=O)O)c(=O)n(-c3ccccc3)c2C1	i	15%	i	11%	9%	-2%
O=S(=O)(Nc1nc2ccccc2nc1Nc1cccc(S(=O)(=O)N2CCCCC2)c1)c1ccccc1	15µM*	u	7.3µM*	13µM*	u	14%
CCc1nnc2c3ccccc3nc(Nc3ccccc3OC)n12	i	x	i	x	x	x
Cc1ccc(C(=O)c2cn(CC(=O)Nc3ccc4c(c3)OCCO4)c3nc(C)ccc3c2=O)cc1	i	x	i	x	x	x
O=C(Nc1nnc(C2CC2)o1)c1ccc(S(=O)(=O)N2CCCc3ccccc32)cc1	u	10%	i	0.71µM*	0.32µM*	4%
c1ccc(CCNc2nc(-c3ccccn3)nc3ccccc23)cc1	12µM*	11%	i	4.5µM*	0.25µM*	u
COc1ccc(COC(=O)N/N=C2/C[C@@H](O)[C@@H](O)[C@@H]3[C@@H]4C(=O)N(C5CCCCC5)C(=O)[C@H]4CC[C@@H]23)cc1	x	x	x	-7%[10 µM]	18%[10 µM]	x
CCC1=NN2C(=N)/C(=C/c3cc(C)n(Cc4ccccc4)c3C)C(=O)N=C2S1	i	u	i	6%	-2%	-2%
CCCN(CCC)C(=O)CSc1nc2ccccc2c(=O)n1CC1COc2ccccc2O1 (configuration not stated)	u	u	21µM*	1%	u	0%
COc1ccc(-c2cc(-c3cccs3)nc3sc(C#N)c(N)c23)cc1	i	16µM*	u	-8%	11%	u
COc1ccc(CCNC(=O)c2cc3c(=O)n4ccccc4nc3n(CC3CCCO3)c2=N)cc1 (configuration not stated)	i	u	i	x	x	-35%
O=C(Nc1cccc(Cl)c1N1CCCCC1)c1ccc2c(c1)OCCO2	i	u	i	6%	-21%	0%
CCOC(=O)c1c(NC(=S)Nc2cccc(C)c2)sc2c1CC(C)(C)SC2	i	14%	u	2µM*	2µM*	3%
COc1ccc2oc(C)c(C(=O)c3ccccc3)c2c1	i	-27%	i	x	x	-45%
Cc1nnc(NC(=O)c2ccc(S(=O)(=O)N3CC(C)CC(C)C3)cc2)o1 (configuration not stated)	u	-8%	i	1.4µM*	1.4µM*	u
SMILES	KB-3-1 tox	MCF10A rerep	KB-V1 MDR tox	VP16 counter	RORgamma inh	SW480 rereplic
CC1CC1C(=O)Nc1nc(-c2cccs2)c(-c2cccs2)s1 (configuration not stated)	i	u	i	12%	10µM*	-5%
COc1ccc(C(=O)Nc2ccc(S(=O)(=O)N3CCN(C)CC3)cc2)cc1[N+](=O)[O-]	i	u	i	20%	-2%[1.91 µM]	-48%
Cn1c(=O)cc(OCCCC(=O)Nc2ccc(F)cc2)c2ccccc21	i	x	u	x	x	x
N#CC(C#N)=C1C=CC=CN1/C(=C\c1ccco1)C(=O)c1ccc(Br)cc1	u	3.3µM*	i	1.3µM*	3.5µM*	4.6µM*
CCCNC(=O)C1(C)CCCN(Cc2cc(-c3ccccc3)n(C)n2)C1 (configuration not stated)	i	x	i	x	x	x
CCC1=[N+](CC(=O)c2ccc(C)cc2)CCn2c(C)ccc21	18µM*	u	i	u	39%	19%
O=C(c1ccccc1)c1nc[nH]c1C(=O)Nc1ccccc1	u	19%	u	1.6µM*	0.71µM*	-1%
Cc1ccc(N=Cc2c(C)[nH]n(-c3nc4ccccc4[nH]3)c2=O)cc1	8.2µM*	0%	6.5µM*	11µM*	2.8µM*	-2%
O=c1[nH][nH]c2c1C(c1ccc(Cl)c(Cl)c1)OC(CCc1ccccc1)C2 (configuration not stated)	i	x	i	x	x	x
NNc1ncnc2scc(-c3ccc(Cl)cc3)c12	16µM*	u	u	u	u	-4%
Cc1nn(CC(=O)NNC(=S)Nc2ccccc2)c(C)c1[N+](=O)[O-]	i	-3%	i	13µM*	8.9µM*	-5%
Cc1ccc(C2NC(=O)c3c(sc(C)c3C)N2)c(O)c1 (configuration not stated)	i	u	i	11%	u	21µM*
CCCC(=O)c1cc2c(cc1NC(=O)CC)OCCO2	i	4%	i	20%	19%	-4%
O=C(CC(NC(=O)c1ccccc1Cl)c1ccccc1)NCCc1ccc(Cl)cc1 (configuration not stated)	i	4%	8.2µM*	-10%	20%	-3%
COc1ccc(NC(=O)CN(C)CC(=O)NC(=O)NC2CCCCC2)cc1	i	0%	i	x	x	-1%
